KB-V1 cytotox: KB-V1 MDR subline cytotoxicity. KB-V1 MDR cells viability, CellTiter-Glo, 72 h. Potency, µM (series often up to 46.1 µM), actives largely listed as cytotoxic. AID 1347076. 400,000 compounds, 3.4% hits; also: % is scaled to controls: 0 for no effect and ±100 for the full control effect; nearly all actives have a fitted effect of over 60% in size
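KB-V1 cells (P-gp-expressing MDR subline of KB-3-1) in phenol-red-free DMEM with 10% FBS were exposed to library compounds over a concentration series for 72 h at 37 degrees C. Viability read by CellTiter-Glo luminescence; concentration-effect curves fitted after normalization.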
MCF10A rerep: inducers of DNA re-replication in MCF 10A breast cells; Potency, µM (series often up to 46.1 µM), for the others: at the top dose activity, positive = re-replication, usual class: activators; MCF 10A DNA re-replication, Hoechst nuclear intensity, 48 h; 350,000 compounds, 2.9% hits; also: % of control where 0% means no effect; nearly all actives have a fitted effect of over 50% in size
VP16 counter: inhibits Gal4-VP16 luciferase reporter, ROR gamma counter-screen | Drosophila S2 Gal4-VP16 UAS-luciferase, luminescence, 20 h | Potency, µM (doses to about 53.6 µM), without a hit: at the highest dose activity, negative = inhibition, most hits filed as inhibitors | 310,000 compounds, 3.5% hits;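 also: Gal4-VP16 expression switched on by copper sulfate through the metallothionein promoter; % is scaled to controls: 0 for no effect and ±100 for the full control effect; nearly all actives have a fitted effect of over 50% in size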
KB-3-1 cytotox: KB-3-1 parental cell cytotoxicity | 400,000 compounds, 1.4% hits | KB-3-1 viability, CellTiter-Glo ATP luminescence, 72 h | Potency, µM (doses to about 46.1 µM), usual class: cytotoxic; also: % is scaled to controls: 0 for no effect and ±100 for the full control effect; nearly all actives have a fitted effect of over 60% in size
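KB-3-1 cells, DMEM (no phenol red) + 10% FBS; compound by pin transfer, 72 h, 37 °C. Readout: CellTiter-Glo luminescence after 10 min. Data normalized, curve-fitted.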
RORgamma inh: inhibitors of mouse ROR gamma transcriptional activity. 310,000 compounds, 5.4% hits. Potency, µM (highest dose often 53.6 µM), for inactives: at the top dose activity change, negative = inhibition, most hits filed as inhibitors. AID 2551. Drosophila S2 Gal4-RORgamma UAS-luciferase reporter, 20 h; also: % is scaled to controls: 0 for no effect and ±100 for the full control effect; nearly all actives have a fitted effect of over 60% in size
Target sequence (P51450 whole entry, looked up, the tested form may be a part): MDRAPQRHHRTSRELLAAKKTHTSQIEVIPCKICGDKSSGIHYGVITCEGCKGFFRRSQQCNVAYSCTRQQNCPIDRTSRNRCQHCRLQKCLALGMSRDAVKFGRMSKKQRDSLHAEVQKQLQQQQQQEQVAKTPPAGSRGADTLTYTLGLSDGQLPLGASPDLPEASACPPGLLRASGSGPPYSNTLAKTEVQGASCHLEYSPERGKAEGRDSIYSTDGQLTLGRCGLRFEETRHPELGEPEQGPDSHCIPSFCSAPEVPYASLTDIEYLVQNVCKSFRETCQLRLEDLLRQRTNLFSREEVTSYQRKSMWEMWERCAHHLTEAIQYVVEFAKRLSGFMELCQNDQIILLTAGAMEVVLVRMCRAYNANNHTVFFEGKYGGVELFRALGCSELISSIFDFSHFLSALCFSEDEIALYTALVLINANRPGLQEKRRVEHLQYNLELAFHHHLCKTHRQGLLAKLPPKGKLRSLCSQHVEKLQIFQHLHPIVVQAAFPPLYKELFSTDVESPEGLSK
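Drosophila Schneider cells stably carrying a metallothionein-driven Gal4 DBD–ROR gamma fusion and a UAS-Photinus luciferase reporter were exposed to compound for 1 hr, then induced with copper sulfate (700 uM final) for 20 hr at ambient temperature before luminescence reading.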
SW480 rerep: induces DNA re-replication in SW480 colon adenocarcinoma cells. Potency, µM (titrated, usually from 46.1 µM), inactives show at the highest dose re-replication activation, most hits filed as activators. SW480 DNA re-replication, Hoechst DNA content imaging, 48 h. 340,000 compounds, 1.8% hits. AID 624297; also: % of control where 0% means no effect; nearly all actives have a fitted effect of over 55% in size
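Compounds, transferred as 23 nL by pin tool, were incubated with cells for 48 hr; DNA content per nucleus was then quantified by Hoechst staining and fluorescence plate imaging.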
The depositor's hits bear a star; i = inactive; ? = inconclusive; · = no result shown; [ ] = dose if it differs, or a comment. Most compounds without a hit are left out; they make up all but 10% or so of the library. Calls follow the shape of the dose curve; as a rule, active = well fitted curve in the direction sought with a large enough effect; inconclusive = small, poorly fitted or top-dose-only effect, or another doubt; inactive = no such curve, though single readings can be large; an effect the other way counts as inactive or inconclusive. Potency is read from the fitted curve at half-maximal effect.

SMILES	KB-V1 cytotox	MCF10A rerep	VP16 counter	KB-3-1 cytotox	RORgamma inh	SW480 rerep
CC(=O)Nc1nc(C)c(-c2csc(Nc3ccc(O)cc3)n2)s1	i	18.4µM*	-26.3%	8.2µM*	?	?
CCc1ccccc1NC(=S)N(CCN1CCCCC1)Cc1ccco1	i	-1.0%	-6.7%	i	11.2µM*	-1.1%
O=C(NCc1cccs1)c1ccc2ccccc2n1	i	-2.6%	0.9%	i	0.6%	-8.2%
C=CCNC(=S)N/N=C/c1cn(C)c2ccccc12	i	-14.3%	-8.5%	i	26.8%	3.0%
Cn1c(=N)n(CC(=O)c2ccccc2)c2ccccc21	i	9.1%	11.2µM*	i	8.91µM*	12.4%
CCOC(=O)c1cccc(NC(=O)CNS(=O)(=O)c2cccs2)c1	23.1µM*	-0.9%	3.6%	i	-3.8%	-2.1%
O=C(COc1ccc(/C=N/NC(=O)C(=O)N2CCCCCC2)cc1)Nc1ccccc1Cl	18.4µM*	?	0.0%	i	-8.5%[10 µM]	1.7%
Cc1ccc(S(=O)(=O)Nc2ccc3nc(C)oc3c2)cc1	2.91µM*	9.9%	·	?	·	0.4%
Cc1nc2sccn2c(=O)c1S(=O)(=O)N1CCN(c2ccccc2)CC1	i	0.0%	1.0%	i	12.9%	-2.5%
CSc1ccccc1NC(=O)c1ccccc1N(Cc1ccccc1)S(C)(=O)=O	9.2µM*	0.4%	-4.8%	i	27.4%	-2.7%
CC1CCCN(S(=O)(=O)c2ccc(C(=O)Nc3nnc(C4=COCCO4)o3)cc2)C1 (centres undefined)	·	·	1.12µM*	·	0.794µM*	·
COc1ccc(NC(=O)C2COc3ccccc3C2)cc1Cl (centres undefined)	i	·	·	i	·	·
Cn1c(=O)c2c(nc(N3CCNCC3)n2Cc2ccccc2Cl)n(C)c1=O	i	-3.2%	0.8%	i	18.5%	-19.9%
COCCNC(=O)C1(C)CCCN(C(=O)c2cc(F)cc(F)c2)C1 (centres undefined)	i	·	·	i	·	·
CC(C)CN(CC(C)C)C(=O)Cc1coc2ccc3ccccc3c12	23.1µM*	?	?	?	?	16.1%[9.22 µM]
CCCn1cc(S(=O)(=O)c2ccc(Cl)cc2)c(=O)c2cc(OC)ccc21	7.31µM*	?	4.5%	?	21.5%	?
O=C(NCc1cccc(F)c1)c1ccc2nc(N3CCCCC3)sc2c1	?	·	·	i	·	·
C=CCC[C@@H](Cc1ccc(F)cc1)C(=O)OC[C@H](Cc1c[nH]c2ccccc12)NC(=O)[C@H](CC=C)CC(=O)N(CCO)Cc1ccccc1	i	?	·	i	·	?
Clc1ccc(Cn2nc(-c3ccccc3)nc2-c2ccccc2)cc1	i	?	27.7%	i	1.3%	2.9%
O=C(/C=C/c1ccco1)Nc1cccc2cccnc12	?	9.8%	9.2%	i	21.2%	1.7%
Cc1ccc2nc3c(cc(C(=O)NCc4ccco4)c(=N)n3C3CCCC3)c(=O)n2c1	·	·	2.0%	·	7.3%	·
Cn1c(COc2ccccc2Br)nc2ccccc21	i	8.0%	?	i	12.6µM*	13.2%
COc1ccc(NC(=S)N(CCN(C)C)C(C)c2ccco2)cc1Cl (centres undefined)	23.1µM*	29.2%	-20.4%	i	?	-14.7%
CS(=O)(=O)N(CC(=O)Nc1ccccc1)Cc1ccc(Cl)cc1	i	-28.4%	2.9%	i	12.8%	2.7%
Cc1ccc(C2(c3ccc(C)cc3)CC2C(=O)Nc2ccc([N+](=O)[O-])cc2O)cc1 (centres undefined)	14.6µM*	?	?	?	?	19.4%
SMILES	KB-V1 cytotox	MCF10A rerep	VP16 counter	KB-3-1 cytotox	RORgamma inh	SW480 rerep
O=S(=O)(Nc1nc(-c2sccc2Cl)cs1)c1cc(Cl)ccc1Cl	i	8.2µM*	-5.4%	i	24.9%	-1.2%
CNC[C@@H](C)NC[C@@H](Cc1ccccc1)NCCc1ccccc1	i	-35.0%	1.4%	?	-37.2%	0.366µM*
Cc1cccc(C)c1NC(=O)c1c(C)nn(-c2ccccc2)c1Cl	14.6µM*	4.8%	6.9%	i	-27.3%	-1.6%
CCN(CC)C(=O)c1cc(-c2ccc(Br)cc2)on1	5.17µM*	27.0%	-5.6%	i	14.2%	8.6%
Cc1ccc(NC(=O)CSc2nc3c(oc4ccccc43)c(=O)n2Cc2ccco2)cc1	i	·	·	i	·	·
CCCc1ccc(C(O)c2ncc(-c3ccccc3F)[nH]2)cc1 (centres undefined)	i	·	·	i	·	·
O=C1Nc2ccc(Br)cc2/C1=C/C(=O)c1ccccc1	?	18.4µM*	·	?	·	?
O=C(NCc1cccnc1)c1ccc2sc([C@H]3C[C@H](O)[C@@H](CO)O3)nc2c1	i	·	·	i	·	·
CCN(CC)c1ccc2cc(-c3nc4ccccc4[nH]3)c(=O)oc2c1	?	4.11µM*	-6.7%[0.365 µM]	?	2.82µM*	5.17µM*
COc1ccc(NC(=O)COC(=O)C(CC(C)C)N2C(=O)C3CC=CCC3C2=O)cc1Cl (centres undefined)	i	?	22.4µM*	i	-2.9%	-9.1%
COC(=O)c1cc2occc2n1CC(=O)Nc1ccc(OC)c(OC)c1OC	i	3.6%	-2.4%	i	-16.1%	-2.9%
Nc1cc(N2CCOCC2)c(Cl)cc1[N+](=O)[O-]	6.51µM*	1.2%	6.3%	i	14.5%	1.8%
N#CC1=C(N)N2C(=C(C#N)C1c1cccc(Br)c1)Nc1ccccc12 (centres undefined)	5.8µM*	20.6µM*	12.6µM*	?	?	14.6µM*
Cc1c(C(=O)N/N=C/c2ccc(N(C)C)cc2)[nH]c2ccc(Cl)cc12	5.8µM*	15.3%	?	5.8µM*	6.31µM*	?
COc1ccc(NC(=O)c2sc3nc(-c4cc5ccc(OC)cc5oc4=O)[nH]c(=O)c3c2C)cc1	i	·	·	i	·	·
CCc1ccc(OC)c(S(=O)(=O)Nc2ccc(Cc3ccncc3)cc2)c1	?	?	2.24µM*	?	?	?
O=C(NCc1ccccn1)c1cc(-c2ccccc2)nc2ccccc12	i	4.1%	14.9%	i	-9.6%	?
C[C@@H](C(=O)NCc1ccc(S(C)(=O)=O)cc1)[C@H]1C[C@]1(C)[C@H](NC(=O)OCc1ccccc1)c1ccccc1	i	7.0%	-7.6%	i	8.91µM*	?
CC(Oc1ccccc1)C(=O)Nc1nc(-c2ccccn2)cs1 (centres undefined)	i	?	·	?	·	-437.5%
Cc1ccc2c(=O)cc(C(=O)NCc3ccccc3)oc2c1	?	·	·	i	·	·
COc1ccc(/C=C/N(CCc2ccc(OC)c(OC)c2)C(=O)c2ccccn2)cc1	·	·	5.1%[10 µM]	·	36.6%[10 µM]	·
CN1CCN(C(=S)NC(=O)/C=C/c2ccccc2Cl)CC1	i	5.4%	?	i	2.51µM*	3.2%

Compound activity as filed in PubChem BioAssay.
